According to PubChem BioAssay AID651768 (National Center for Advancing Translational Sciences (NCATS), 2012):
Out of some 360,000 compounds screened, about 1,700 (0.47%) were called active. Not shown: some 2% with an inconclusive outcome. The full list was thinned out, with actives kept by preference. Unmarked numbers belong to inactive results. The call rests on the fitted dose curve; in most records, active means well fitted inhibition curve with a large enough effect; inconclusive means small, poorly fitted or top-dose-only effect; inactive means no such curve, though single readings can be large or run the other way.

What follows are compounds tested against Bifunctional 3'-5' exonuclease/ATP-dependent helicase WRN (Homo sapiens) (UniProt Q14191) (assay: qHTS for Inhibitors of WRN Helicase). Conditions: WRN helicase unwinding, fluorescent forked duplex, kinetic; series mostly up to 114 µM; activity change, negative = inhibition: at the top concentration.
Text: Inhibition of DNA repair is proposed as a strategy for combating cancer. Synthetic lethality is an approach that exploits preexisting DNA repair deficiencies in certain tumors to develop inhibitors of DNA repair pathways that compensate for the tumor-associated DNA repair deficiency. Because helicases play critical roles in the DNA damage response and in DNA repair, particularly in actively dividing and replicating cells, characterization of synthetic lethal relationships of DNA helicases may be of value in developing improved anticancer treatment strategies; moreover, small molecules that specifically target a given DNA helicase may be useful for understanding its role in cellular nucleic acid metabolism. The goal of this project is to identify small molecule, non-covalent chemical inhibitors of the Werner syndrome (WS) helicase (WRN), which plays an important role in cell proliferation, the replication stress response, and DNA repair. […] The WRN gene product that is defective in the chromosomal instability disorder has DNA helicase and exonuclease activities and interacts with a number of nuclear proteins to maintain genomic stability. We will employ an optimized high-throughput screening assay that utilizes a fluorescence intensity modulation scheme with a fluorophore and quencher positioned near one another within a duplex deoxyoligonucleotide that contains a single forked structure. After a high-throughput screen of the ~350,000-member Molecular Libraries Small Molecule Repository (MLSMR) collection, followed by data analysis and hit selection, a panel of confirmatory, as well as secondary and ternary, assays will be employed to identify high-confidence WRN inhibitors. Structure-activity relationships will be investigated for the top candidate inhibitor series through medchem expansion. These are the results of the primary screening campaign against the MLSMR. NIH Chemical Genomics Center [NCGC] NIH Molecular Libraries Probe Centers Network [MLPCN] MLPCN Grant: MH096530 Assay Submitter (PI): Robert Brosh, National Institute of Aging
Three muL of reagents (buffer in columns 3 and 4 as negative controls; WRN at 20 nM final concentration in columns 1 and 2 as positive controls; columns 5-48 as test reactions) will be dispensed into a 1536-well Greiner black plate via solenoid-valve based nanoliter dispensers. Compounds (23 nL each in columns 5-48) and control (23 nL each in column 2 as dose-response) will be transferred via a Kalypsys pintool equipped with a 1536-pin array. Plates will be incubated for 15 min at room temperature, and then 1 µL of substrate (100 nM forked duplex oligonucleotide and 2 mM ATP final concentrations) will be added to start reaction, and plate will be transferred into a ViewLux high-throughput CCD imager where reaction progress is measured in kinetic mode using standard red-fluorescence optics (excitation filter 525 nm, emission filter 598 nm).
Further: nearly all actives have a fitted effect of over 55% in size.
On the % scale 0 is the no-effect control and ±100 the full control effect; potency means the concentration at half of the fitted maximal effect.

Bifunctional 3'-5' exonuclease/ATP-dependent helicase WRN (Homo sapiens), sequence (Q14191 whole entry, looked up): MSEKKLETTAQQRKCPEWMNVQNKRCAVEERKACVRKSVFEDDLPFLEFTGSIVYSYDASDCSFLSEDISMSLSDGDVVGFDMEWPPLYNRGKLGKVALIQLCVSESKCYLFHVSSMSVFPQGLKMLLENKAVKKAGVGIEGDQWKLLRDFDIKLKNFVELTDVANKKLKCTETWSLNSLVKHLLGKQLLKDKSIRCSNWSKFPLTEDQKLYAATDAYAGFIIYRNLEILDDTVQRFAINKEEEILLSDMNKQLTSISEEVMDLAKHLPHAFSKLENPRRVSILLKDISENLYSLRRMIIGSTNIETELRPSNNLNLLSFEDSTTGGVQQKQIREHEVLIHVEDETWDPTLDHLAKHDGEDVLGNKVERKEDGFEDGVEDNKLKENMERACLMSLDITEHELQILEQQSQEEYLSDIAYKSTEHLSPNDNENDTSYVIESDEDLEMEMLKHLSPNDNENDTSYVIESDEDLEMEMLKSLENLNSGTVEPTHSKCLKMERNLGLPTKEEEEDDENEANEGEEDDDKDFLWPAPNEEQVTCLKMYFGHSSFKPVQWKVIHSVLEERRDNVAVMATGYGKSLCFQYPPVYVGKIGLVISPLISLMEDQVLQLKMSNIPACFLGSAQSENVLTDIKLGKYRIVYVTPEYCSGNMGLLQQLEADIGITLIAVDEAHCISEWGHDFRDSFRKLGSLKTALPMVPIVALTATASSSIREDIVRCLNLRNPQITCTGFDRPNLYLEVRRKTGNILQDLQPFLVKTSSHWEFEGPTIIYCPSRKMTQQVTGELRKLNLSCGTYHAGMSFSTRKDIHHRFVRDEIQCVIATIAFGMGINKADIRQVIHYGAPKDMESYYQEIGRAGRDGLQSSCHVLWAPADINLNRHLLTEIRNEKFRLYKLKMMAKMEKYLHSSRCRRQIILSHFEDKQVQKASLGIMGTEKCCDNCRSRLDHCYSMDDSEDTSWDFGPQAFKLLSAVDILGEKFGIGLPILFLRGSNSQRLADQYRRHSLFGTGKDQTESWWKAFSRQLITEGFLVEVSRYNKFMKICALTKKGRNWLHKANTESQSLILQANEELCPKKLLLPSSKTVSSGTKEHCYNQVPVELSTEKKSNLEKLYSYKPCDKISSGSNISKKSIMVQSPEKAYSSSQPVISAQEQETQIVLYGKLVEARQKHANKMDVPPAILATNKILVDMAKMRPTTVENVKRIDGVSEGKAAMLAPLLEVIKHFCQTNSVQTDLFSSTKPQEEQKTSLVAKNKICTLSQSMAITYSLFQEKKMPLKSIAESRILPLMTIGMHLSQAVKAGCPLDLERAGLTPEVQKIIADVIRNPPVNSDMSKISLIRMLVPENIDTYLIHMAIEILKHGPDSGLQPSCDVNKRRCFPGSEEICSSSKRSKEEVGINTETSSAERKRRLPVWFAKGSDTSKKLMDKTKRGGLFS

SMILES	Potency	activity change, negative = inhibition
O=C(O)COc1ccccc1/C=C1\C(=O)NC(=O)N(CCC2=CCCCC2)C1=O	39.8 µM (active)	–
Cc1cccc(N2C(=O)NC(=O)/C(=C\c3cnn(-c4ccccc4)c3)C2=O)c1	50.1 µM (active)	–
O=C1NC(=O)N(Cc2ccco2)C(=O)/C1=C\c1ccc(-c2ccc(F)cc2)o1	31.6 µM (active)	–
O=C(CN1CCCC1=O)NCCc1ccccc1	–	0.395%
CCCCCn1c(=O)c(C(=O)Nc2c(C)n(C)n(-c3ccccc3)c2=O)c(O)c2ccccc21	–	-9.8%
COc1ccc(-c2nn(CCC#N)cc2C(=O)Nc2ccc(C(C)=O)cc2)cc1	–	1.6%
CC(=O)N1CN2CN(C(C)=O)CC(C(=O)c3ccc(Br)cc3)(C2)C1	–	-1.58%
CCOc1ccc(-c2cc(C)[n+](CCN(CC)CC)c(-c3ccc(OCC)cc3)c2)cc1	–	-8.79%
CC(C)(C)c1ccc(CN2C(=O)CN=C(c3ccccc3)c3ccccc32)cc1	–	-15.4%
Cc1c(C(=O)O)cccc1-n1c(C)cc(/C=C2\C(=O)NC(=O)N(c3ccc4c(c3)OCO4)C2=O)c1C	–	-16.1% [at 11.6 µM]
CC(=O)C1(O)CCC2C3CCC4=C(Cl)C(=O)CCC4(C)C3CCC21C (stereo not given)	–	0.713%
COc1ccccc1N=Nc1c(O)[nH]c(=S)[nH]c1=O	–	-24.1%
CCOC(=O)[C@]12Cc3cc(OC)ccc3[C@H]1N(C(C)C)C(=O)c1ccccc12	–	-1.64%
O=c1[nH]c(=S)[nH]c(O)c1/C=C1\C=Nc2ccccc21	50.1 µM (active)	–
O=C1CC(=O)N(Cc2ccccc2)C(=O)N1CCCCCCN1C(=O)CC(=O)N(Cc2ccccc2)C1=O	28.2 µM (active)	–
O=c1c2ccccc2nc(CBr)n1-c1ccc(Cl)cc1	–	11.3%
CC1(C)C(c2ccccc2)=NC(c2cccnc2)=[N+]1[O-]	50.1 µM (active)	–
COc1ccc(-n2nnnc2C(c2cccc3ccccc23)N2CCC(n3c(=O)[nH]c4ccccc43)CC2)cc1 (stereo not given)	–	-2.03%
CC(C)(C)[C@]1(O)C[C@@H]2OC(=O)C[C@@]23C(=O)O[C@@H]2OC(=O)[C@H](O)[C@]213	–	-2.59%
O=C(Cc1ccc(Cl)cc1)NCCN1CCN(C(=O)Cc2ccc(Cl)cc2)CC1	–	5.8%
O=C1N=c2ccccc2=C/C1=C\c1c(O)[nH]c(=S)[nH]c1=O	–	-30.7%
Clc1cccc(Cl)c1Cl	–	-11.3%
CCOC(=O)[C@]12Cc3ccccc3[C@H]1N(C1CCCCC1)C(=O)c1cc(OC)ccc12	–	-0.682%
COc1ccc(S(=O)(=O)NCc2ccc(C(=O)N3CCC4(CC3)OCCO4)cc2)cc1	–	3.75%
COC(=O)C1=C(c2cccc(OCc3ccccc3)c2)C[C@@H]2CC[C@H]1N2C(=O)NNCc1ccccc1	–	-8.99%

SMILES	Potency	activity change, negative = inhibition
CCCOC(=O)C1C2c3ccccc3C(c3ccccc32)C1C(=O)O (stereo not given)	–	-3.12%
N#Cc1ccc(Cn2cc(C(=O)c3ccco3)c3ccccc32)cc1	–	-15.2%
CC(Cc1cccs1)NCc1ccc(Cl)cc1 (stereo not given)	–	-4.04%
Cc1ccc2c(c1)=C/C(=C\c1c(O)[nH]c(=O)[nH]c1=O)C(=O)N=2	39.8 µM (active)	–
COC(=O)CN(CCCl)P1(=O)OCCCN1CCCl (stereo not given)	–	1.67%
O=c1[nH]c(O)c(C=Nc2cc(F)cc(F)c2)c(=O)[nH]1	–	2.85%
O=C(N/N=C/c1c(O)n(C2CC2)c(=S)[nH]c1=O)c1ccccc1	–	-24%
COC(=O)C[C@H]1CC[C@H]2NC[C@@H](O)COC[C@@H]2O1	–	2.11%
O=C(O)CCn1cc(C=C2C(=O)NC(=S)NC2=O)c(-c2cccc(Br)c2)n1	31.6 µM (active)	–
CC(Cc1ccccc1)NCCC(c1ccccc1)c1ccccc1 (stereo not given)	–	-1.92%
C=CCN1C(=O)NC(=O)/C(=C/c2ccc(OCC(=O)Nc3ccc(C)cc3)cc2)C1=O	–	-8.42%
C=C(C)C1(CCCC)C(=O)NC(=S)NC1=O	–	0.947%
COc1ccc(CCn2c(O)c(C=NCCCn3ccnc3)c(=O)[nH]c2=O)cc1OC	–	6.66%
O=c1[nH]c2ccccc2n1C1CCN(C(c2ccccc2)c2nnnn2Cc2ccccc2)CC1 (stereo not given)	–	-7.52%
O=C1NC(=O)N(c2ccc(F)cc2)C(=O)/C1=C/c1ccc2c(c1)CCCN2Cc1ccccc1	–	-26.4% [at 57.1 µM]
CN(C)CC1CCCCC1OC(=O)c1ccc(Cl)c(Cl)c1 (stereo not given)	–	9.28%
OCC#CC[N+]1(CC#Cc2ccccc2)CCCC1	–	-12.6%
CSC1=NP(=S)(SC)N(C)c2nc3n(c21)CCC3 (stereo not given)	–	7.66%
CCCCCCCCCCCCn1ccc(=N)cc1	–	-5.13%
CCOP(=O)(OCC)C(NC(=O)c1ccc(C)cc1)C(Cl)(Cl)Cl (stereo not given)	–	13.7%
O=C1NC(=O)N(CCc2ccc(F)cc2)C(=O)/C1=C/C=C/c1ccccc1	–	-13.3%
COc1ccc(-c2nc(CS(=O)CC(=O)N3CCC4(CC3)OCCO4)c(C)o2)cc1 (stereo not given)	–	-1.12%
COc1ccc(N2C(=O)/C(=C/c3ccco3)C(=O)NC2=S)cc1	17.8 µM (active)	–
O=C1NC(=O)N(c2ccccc2)C(=O)/C1=C/c1ccc([N+](=O)[O-])s1	28.2 µM (active)	–
COc1ccccc1N=C1SCCCN1C	–	3.59%
